Hits are enriched below; roughly 13% of the tested compounds scored in any of these assays.
HCV inhibitor – inhibitors of hepatitis C virus infection; Huh7.5.1 HCVcc-Cre infection, luciferase reporter, 44 h; Potency, µM (doses to about 41.8 µM), most hits filed as inhibitors; hit rate 3.4% among 340,000; AID 651820
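After 44 h co-culture of compound, cells and HCVcc-Cre (~0.5 moi), substrate is added for 15 min at room temperature and luciferase measured over 15 sec. Cells were seeded at 1,000/well and pre-cultured 4 h.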
Pf growth 96h – P. falciparum growth inhibition at 96 hour, primary screen for plastid delayed-death inhibitors | P. falciparum luciferase reporter growth, 96 h | Potency, µM (highest dose often 28.7 µM), usual class: inhibitors | hit rate 6.9% among 320,000
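Two-generation exposure (96 h) targets delayed-death phenotype. Reporter parasites carrying integrated firefly luciferase, in red cells at 2% hematocrit and 0.05% parasitemia final, kept at 37 C, 5% CO2; luminescence loss indicates inhibition.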
Pf growth 48h – P. falciparum growth inhibition at 48 hours (one generation) | P. falciparum luciferase growth in erythrocytes, 48 h | Potency, µM (series often up to 28.7 µM), usual class: inhibitors | hit rate 5.9% among 310,000
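Luminescence readout; reporter = integrated firefly luciferase in P. falciparum. RBC culture at 2% hematocrit, 0.1% parasitemia final, 37 C/5% CO2; decreased signal taken as growth inhibition.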
HCMV inh – inhibitors of human cytomegalovirus; HFF cells, HCMV-luciferase reporter, 72 h; stronger effect = lower value; activity change, negative = inhibition, % at 57.5 µM; hit rate 4.5% among 410,000; in the data active = activity change below about -60%; inconclusive = no clear call, values can overlap the other calls; inactive = above about -39%
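Human foreskin fibroblasts infected with luciferase-reporter HCMV at MOI 1 PFU/cell, compounds at two doses. Luciferase measured 72 h post infection; normalized to buffer-only basal and Salinomycin (10uM) controls.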
A number is an active result; n = inactive; u = inconclusive; x = no result shown; ! = a repeat was not active. Unless noted, calls come from the whole dose curve; as a rule, active = well fitted inhibition curve with a large enough effect; inconclusive = small, poorly fitted or top-dose-only effect, or another doubt; inactive = no such curve, though single readings can be large or run the other way.

SMILES	HCV inhibitor	Pf growth 96h	Pf growth 48h	HCMV inh
CCOC(=O)N1CCN(C(=O)C[C@H]2C[C@@]3(C(=O)OC)C(=C[C@H](C(C)(C)C)O[C@@H]3C)N(CCC3=CCCCC3)C2=O)CC1	x	x	x	n
COc1ccc(-c2noc(CCC(=O)NCC3CCCO3)n2)cc1 (configuration not stated)	n	n	n	n
CCOC(=O)C1CCN(CC(=O)Nc2c(C(=O)OC)[nH]c3ccccc23)CC1	x	n	x	n
O=C(NCc1ccc(Cl)nc1)c1csc([C@@H]2C[C@H](O)[C@@H](CO)O2)n1	x	x	x	n
COc1ccc(NC(=O)c2cc(-c3ccco3)on2)cc1OC	11.2µM	n	n	n
N#CCC(=O)Nc1ccc(C(=O)OCC(=O)C23CC4CC(CC(C4)C2)C3)cc1	n	u	13.1µM	n
Cc1ccc2c(c1)nnn2C1CCN(S(=O)(=O)c2ccc3ccccc3c2)CC1	u	n	10.4µM	-64.4
COc1ccc(/C=C2\SC(=S)N(CCCC(=O)N3CCN(C)CC3)C2=O)cc1	n	u	u	-77.3
COc1ccc(/C=C2\SC(=S)N(CCC(=O)NC3C=CS(=O)(=O)C3)C2=O)cc1 (configuration not stated)	u	u	u	-79.7
COCCNC(=O)c1ccccc1NC(=O)Nc1ccccc1	n	7.4µM	n	n
Cc1ccccc1NS(=O)(=O)c1ccc(C(=O)N2CCCCCC2)cc1	n	n	n	n
O=C(Cn1nnc(-c2ccccc2Cl)n1)Nc1cccc(S(=O)(=O)N2CCCC2)c1	u	x	x	n
CCOC(=O)C1=C(c2ccccc2)N=c2s/c(=C\c3cccc(O)c3)c(=O)n2C1c1cccs1 (configuration not stated)	32µM	u	n	n
O=[N+]([O-])c1ccc(N/N=C2\CC3CC=CC23)cc1 (configuration not stated)	22µM	n	n	n
Nc1nc(Cl)cc(NCCc2ccc(O)cc2)n1	n	n	n	n
CCCCC(=O)Nc1cccc(-c2nc3ccccc3s2)c1	x	x	x	n
Cc1ccc(S(=O)(=O)N2CCN(C(=O)C(F)(F)F)C2c2ccc(N(C)C)cc2)cc1 (configuration not stated)	n	13µM	n	n
Cc1ccc(-n2c(SCC(=O)Nc3cccc(Cl)c3)nc3n[nH]c(C)c3c2=N)cc1	x	x	x	n
COc1cccc(NC(=O)CN(C)C(=O)c2cn(-c3ccccc3)nc2-c2cccnc2)c1	n	u	12µM	n
CCOc1ccc2oc(-c3ccccc3)c(C(=O)N(C)C)c2c1	u	x	n	-62
CCSc1nnc(NC(=O)NC(C)(C(F)(F)F)C(F)(F)F)s1	n	u	u	-67
Cc1[nH]n(-c2ccccc2)c(=O)c1C(=O)c1ccc([N+](=O)[O-])cc1	n	n	n	n
CC(C)c1ccc(NC(=O)CSc2nc(=O)n(Cc3ccccn3)c3c2CCC3)cc1	x	x	x	-102
c1ccc(-c2cc(-c3nn4c(-c5ccco5)nnc4s3)c3ccccc3n2)cc1	u	x	3.7µM	x
COc1ccc(NC(=O)Nc2nnc(N3CCCC3)s2)cc1	x	x	x	n
SMILES	HCV inhibitor	Pf growth 96h	Pf growth 48h	HCMV inh
O=C(NCc1ccc(F)cc1)c1ccncc1	n	6.6µM	n	n
O=C(Cn1c(=O)nc(-c2ccccc2)c2ccccc21)Nc1ccc(Cl)cc1F	x	x	x	n
Cc1cccc(C)c1-n1nnnc1C(C1CC1)N1C(=O)C(=O)c2ccccc21 (configuration not stated)	x	x	x	n
COc1ccc(C2=NN(C(=O)c3ccco3)C(c3cccs3)C2)cc1OC (configuration not stated)	x	x	x	n
O=C(Nc1ccc(-c2nc3cc(NC(=O)c4cccs4)ccc3o2)cc1)c1cccs1	11.2µM	u	n	-70.2
CCCCC(=O)N1CCN(c2nc3ccc(OCC)cc3s2)CC1	n	12µM	u	n
CC1=C(C(=O)Nc2ccccc2C)C(c2ccccn2)n2ncnc2N1 (configuration not stated)	x	x	x	n
CCC(C)(C)NC(=O)Cn1c(=O)oc2cc(S(=O)(=O)N3CC(C)CC(C)C3)ccc21 (configuration not stated)	n	u	u	n
COc1cc(/C=N/NC(=O)Nc2ccccc2)ccc1OC(C)=O	n	n	n	n
O=C(Nc1ccc(Cl)cc1F)c1cc(S(=O)(=O)NCc2ccc3c(c2)OCO3)ccc1F	x	x	x	n
COc1ccccc1CNC(=O)CSc1ccsc1[N+](=O)[O-]	n	n	n	n
N#Cc1ccccc1Cn1cc(/C=C/[N+](=O)[O-])c2ccccc21	u	n	9.3µM	-101
CCc1ccc(CNc2nc3nc(C)c(Cc4ccccc4)c(=O)n3[nH]2)cc1	x	x	x	n
O=C(CCCCn1c(=O)[nH]c2ccccc2c1=O)N1CCN(c2cccc(C(F)(F)F)c2)CC1	11µM	u	u	n
COc1cc(/C=N/NC(=O)C23CC4CC(CC(C4)C2)C3)cc(Br)c1O	n	n	n	n
COc1ccc(C(=O)Nc2cc(S(=O)(=O)N3CCCCC3)ccc2OC)cc1	n	n	n	n
CCCCN(CCCNc1ncnc2nc[nH]c12)c1ccccc1	u	12µM	u	n
CCc1nc(NCC2CCCO2)c2oc3ccccc3c2n1 (configuration not stated)	u	u	u	-84
Cc1cccc(N2CCN(C(=O)NC3CCCCC3)CC2)c1C	u	n	n	n
COC(=O)c1ccc2nc(-c3ccc(C)cc3)c(CC(C)(C)C)n2c1	x	x	x	n
COc1cc(OC)c(OC)cc1/C=C/C(=O)c1ccc(NS(=O)(=O)c2ccc(C)cc2)cc1	u	13µM	9.3µM	-78
Cc1c(C(=O)NC2CCCc3ccccc32)oc2ccc(S(=O)(=O)N3CCCC3)cc12 (configuration not stated)	u	x	u	n
CC(NC(=O)CSc1nnc(-c2cc3cc(Cl)ccc3o2)n1C)c1ccccc1 (configuration not stated)	u	4.7µM	u	n
CNC(=O)C1CCC(Cn2c(=O)c3sccc3n(CC(=O)Nc3ccc(C)c(F)c3)c2=O)CC1 (configuration not stated)	x	x	x	n
COc1ccc(NC(=O)c2cc3c(Cl)nc4ccccc4c3s2)cc1OC	u	n	2.08µM	-82.9
OC1(C#Cc2c(-c3ccsc3)oc3ccc(N4CCOCC4)cc23)CCCCC1	5.6µM	x	x	n

High-throughput results as filed in PubChem.
